Screen size: about 350,000 compounds; about 700 (0.2%) were called active. The sample holds actives, similar compounds and a random draw of the others, so the mix is not that of the screen. Calls follow the shape of the dose curve; as a rule, active = well fitted inhibition curve with a large enough effect; inconclusive = small, poorly fitted or top-dose-only effect; inactive = flat fitted curve, though single readings scatter.
Molecular target: RecQ-like DNA helicase BLM (Homo sapiens) (UniProt P54132)
Sequence (P54132 whole entry, looked up): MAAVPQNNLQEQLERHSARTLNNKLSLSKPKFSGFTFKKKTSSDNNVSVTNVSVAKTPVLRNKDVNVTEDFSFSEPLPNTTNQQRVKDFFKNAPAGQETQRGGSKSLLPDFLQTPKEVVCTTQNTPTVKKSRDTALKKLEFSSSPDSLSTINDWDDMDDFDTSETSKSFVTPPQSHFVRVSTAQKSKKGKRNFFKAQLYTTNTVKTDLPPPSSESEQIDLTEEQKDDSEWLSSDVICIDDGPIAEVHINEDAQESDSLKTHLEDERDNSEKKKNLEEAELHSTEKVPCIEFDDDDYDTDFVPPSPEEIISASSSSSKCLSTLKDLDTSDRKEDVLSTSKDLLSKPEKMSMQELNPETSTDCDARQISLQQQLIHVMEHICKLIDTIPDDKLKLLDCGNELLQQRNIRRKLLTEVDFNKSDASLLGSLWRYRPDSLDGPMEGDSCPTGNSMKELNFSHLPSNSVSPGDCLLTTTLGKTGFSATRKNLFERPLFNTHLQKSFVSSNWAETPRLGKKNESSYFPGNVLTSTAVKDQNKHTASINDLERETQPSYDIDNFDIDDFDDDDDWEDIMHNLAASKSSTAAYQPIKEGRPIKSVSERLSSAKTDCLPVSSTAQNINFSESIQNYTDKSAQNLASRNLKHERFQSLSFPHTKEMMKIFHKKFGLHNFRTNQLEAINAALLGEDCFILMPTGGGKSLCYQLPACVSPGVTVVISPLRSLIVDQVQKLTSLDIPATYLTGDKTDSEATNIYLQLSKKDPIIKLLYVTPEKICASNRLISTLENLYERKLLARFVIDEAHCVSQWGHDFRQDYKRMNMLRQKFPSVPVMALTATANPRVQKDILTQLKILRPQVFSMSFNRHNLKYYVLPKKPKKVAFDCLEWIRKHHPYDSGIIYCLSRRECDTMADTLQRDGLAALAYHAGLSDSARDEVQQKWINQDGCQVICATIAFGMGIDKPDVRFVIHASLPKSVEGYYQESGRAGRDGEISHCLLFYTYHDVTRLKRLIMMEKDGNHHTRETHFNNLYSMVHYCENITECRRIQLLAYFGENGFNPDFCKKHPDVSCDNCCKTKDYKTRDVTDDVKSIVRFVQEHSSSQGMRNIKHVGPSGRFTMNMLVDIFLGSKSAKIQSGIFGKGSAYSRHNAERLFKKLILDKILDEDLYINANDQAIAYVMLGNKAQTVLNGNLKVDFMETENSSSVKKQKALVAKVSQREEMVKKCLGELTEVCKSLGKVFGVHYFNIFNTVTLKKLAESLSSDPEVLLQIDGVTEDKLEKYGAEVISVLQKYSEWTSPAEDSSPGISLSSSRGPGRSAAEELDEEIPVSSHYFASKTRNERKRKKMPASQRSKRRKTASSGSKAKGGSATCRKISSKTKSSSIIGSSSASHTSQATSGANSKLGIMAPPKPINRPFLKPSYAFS
Assay: qHTS Assay for Inhibitors of Bloom's syndrome helicase (BLM); also: nearly all actives have a fitted effect of over 35% in size;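 as to Activity change, negative = inhibition: plate controls were vehicle for no effect and no enzyme for full effect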
Settings: recombinant BLM DNA unwinding, fluorescence dequenching; series mostly up to 56.1 µM
Potency is read from the fitted curve at half-maximal effect.

Potency, inactive:
Cc1cccc(-c2nc(SCc3ccc(Br)cc3)n3[nH]c(=O)cc3n2)c1
CCCC[C@@H]1C[C@H]1C(NC(=O)c1ccco1)c1ccc(C(=O)OC)cc1 (stereo not given in full)
CCc1c2c(nc3ccc(O)cc13)-c1cc3c(c(=O)n1C2)COC(=O)[C@]3(O)CC
COc1cccc(-c2cc(NCCc3c[nH]c4ccc(OC)cc34)ncn2)c1
COc1ccc(C2(C#N)CCC(C(=O)O)CC2)cc1OC1CCCC1 (stereo not given)
COc1c(O)c2c(=O)cc(OC)c3c4c(OC)cc(=O)c5c(O)c(OC)c6c(c(c1C[C@@](C)(O)[C@H]6C(C)=O)c23)c54
Cc1c(CCNC(=O)c2ccc(C(F)(F)F)cc2)sc2nc(-c3ccc(F)cc3)nn12
CC(=O)N1CCC2(CCCN(Cc3ccc(C#N)cc3)C2)CC1
CCOC(=O)C1CCCN(C(=O)Cn2ncc3c(C)n(Cc4ccc(F)cc4)c(C)c3c2=O)C1 (stereo not given)
O=c1c(CCc2ccccc2)nc2cnc(N3CCNCC3)nc2n1Cc1cccs1
O=C1/C(=C\c2ccccc2Cl)SC(=S)N1CCC(=O)N1CCCc2ccccc21
Cn1c(COc2ccc(Cl)cc2)nc2ccccc2c1=O
O=C(NCc1cccs1)c1cc(-c2ccccn2)nc2ccc(Br)cc12
Cn1c(N)c(C(=O)COC(=O)c2cc(C(F)(F)F)nc3c(C(F)(F)F)cccc23)c(=O)n(C)c1=O
C[C@@H]1C[C@H]2[C@@H]3C[C@H](F)C4=CC(=O)C=C[C@@]4(C)[C@]3(F)[C@H](O)C[C@]2(C)[C@@]1(O)C(=O)CO
C#CCCCCCCCCCCCCCCCC(=O)O
CCC(C)NC(=O)c1c(N)n(/N=C/c2cccs2)c2nc3ccccc3nc12 (stereo not given)
OCCC(O)CO (stereo not given)
CC1(C)C=CC(=O)[C@]2(C)C1CC(=O)[C@]1(C)C2CC[C@@]2(C)C(c3ccoc3)OC(=O)C3OC321 (stereo not given in full)
O=C(c1cnccn1)N1CCC[C@@]2(CCN(Cc3ccncc3)C2)C1
CC(C)=CC1C(C(=O)O)C1(C)C (stereo not given)
CCCC(=O)Nc1ccc(NC(=O)c2sc3ccccc3c2Cl)cc1
CCOc1[nH]n(-c2ccc(Cl)cc2)c(=O)c1C=Nc1ccc(O)cc1
CC(=O)OC1C([N+]2(C)CCCCC2)C[C@H]2C3CC[C@H]4C[C@H](OC(C)=O)C([N+]5(C)CCCCC5)CC4(C)C3CCC12C (stereo not given in full)
CC(C)(O)CCC(O)[C@@](C)(O)C1CC[C@]2(O)C3=CC(=O)C4CC(O)C(O)C[C@]4(C)C3CC[C@]12C (stereo not given in full)
Cc1cc(N=Nc2ccc3ccccc3c2)ccc1O
O=C(CSc1nccn1Cc1ccc(Cl)cc1)NCc1ccccc1
COc1cc(OC)cc(-c2nnc(SCC(=O)Nc3ccc(C(=O)O)cc3)s2)c1
COC(=O)C1(C)C=CCN1C(=O)c1ccccc1 (stereo not given)
Cc1ccc(S(=O)(=O)NC(=O)COc2ccccc2C)cc1
O=c1cc(-c2ccc(O)cc2)oc2c(-c3cc(-c4cc(=O)c5c(O)cc(O)cc5o4)ccc3O)c(O)ccc12
C=C(C)CNC(=S)N/N=C/c1ccccc1OCC(=O)O
COc1ccc(NC(=O)COc2ccc(C(=O)OCC(=O)N(C)C3CCS(=O)(=O)C3)cc2OC)cc1 (stereo not given)
O=c1cc2nc(-c3ccccc3)nc(SCCOc3ccc(Cl)cc3)n2[nH]1
CCCc1nc2c(c(=O)c3ccccc3n2C)c(=O)n1C1CCCCCC1
COC(=O)[C@@H]1C[C@@]2(O)[C@H](O)[C@H](O)[C@H](O)C[C@H]2N1CC1CCCCC1
COc1ccc(C(=O)N2CCC3(CCCN(C(c4ccccc4)c4ccccc4)C3)CC2)cc1
COC(=O)c1ccc2c(c1)N(CC(=O)Nc1ccc(C)c(C)c1)C(=O)c1ccccc1S2
Cc1nc([N+](=O)[O-])cn1CC(=O)Nc1ccc2c(c1)OCO2
CCc1nc(-c2cc(S(=O)(=O)N3CCN(c4ccc(OC)cc4)CC3)ccc2OC)no1
C/C=C/C=N/NC(=O)c1ccncc1
COc1ccc(NC(=O)CSc2nc(N)c(-c3ccccc3)c(=O)[nH]2)cc1
COc1cccc([C@@H]2Oc3ccc(Br)cc3C(=O)[C@H]2OC(=O)NCCc2ccc(OC)c(OC)c2)c1

Potency, active:
Cn1c2ccccc2c(=O)c2c(=O)n(Cc3ccco3)c(COc3ccccc3)nc21 8.91 µM
O=C(NCc1ccccn1)c1ccc2nc(-c3ccco3)c(-c3ccco3)nc2c1 8.91 µM
CC(C)Cn1c(N)c(C(=O)NCc2cccs2)c2nc3ccccc3nc21 31.6 µM
Nc1ccc2nc3c(=O)[nH]c(=S)[nH]c3nc2c1 2.82 µM
CCN1CC=C2C(C#N)=C(N)C(C#N)(C#N)[C@H](c3ccoc3)[C@H]2C1 28.2 µM
Cc1ccc(NS(=O)(=O)c2ccc(N/N=C/c3ccccc3OCC(=O)O)c([N+](=O)[O-])c2)c(C)c1 7.08 µM

Activity change, negative = inhibition, inactive:
CC(=O)OCC1OC(C#Cc2ccccc2Cl)C=CC1OC(C)=O (stereo not given) 2.5% [at 12.4 µM]
CC(C)(C)c1ccc(OC2C=CC(C#Cc3ccccc3)OC2CO)cc1 (stereo not given) -1.55% [at 12.4 µM]
CC[C@]1([C@H]2O[C@@H]([C@@H]3O[C@](O)(CO)[C@@H](C)C[C@H]3C)C[C@H]2C)CC[C@@H]([C@]2(C)CC[C@@]3(C[C@@H](O)[C@@H](C)[C@@H]([C@H](C)[C@H](OC)[C@H](C)C(=O)O)O3)O2)O1 2.14% [at 21.4 µM]
COc1cccc(-c2cc(=O)c3cc(NC(=O)c4ccc(C)cc4)ccc3[nH]2)c1 1.5% [at 75.6 µM]
C=CCN1c2ccccc2[C@]23C[C@@H](C(=O)OC)N(S(=O)(=O)c4ccc([N+](=O)[O-])cc4)C2=NC(C(=O)OC)=C(C(=O)OC)[C@H]13 -4.61% [at 12.4 µM]
C[C@H]1Cc2c(-c3ccccc3)nc3c(c2CO1)CN(S(=O)(=O)c1ccc(Cl)c2nonc12)CC3 -0.0157% [at 12.4 µM]
